Measurements taken from PubChem BioAssay (NCI).
Compounds without any hit were thinned out: in the full panel of roughly 83,000, 20% have a hit.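 Values shown are percent growth following 48 h exposure of cells in 96-well plates to a single concentration of compound; below 10 was considered active.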 Values without a mark were called inactive.

test system: A549/ATCC NSCLC; experiment: NCI-60 one-dose screen, 48 h (100 = growth as untreated, 0 = no growth, -100 = all killed); conditions: 10 µM unless noted

Structure (SMILES)	growth [%]
Cc1c(C(=O)NC(Cc2ccccc2)C(O)C(=O)NCc2ccc(F)cc2)[nH]c2ccccc2c1=O (centres undefined)	101
Cc1cc(C(=O)c2ccccc2)c(C)c2c1[nH]c1ccc(Cl)cc12	19.6
COc1ccc(C(=O)/C=C/c2c(C(F)(F)F)nc3sccn23)cc1OC	73.8
O=Cc1c[nH]c2ccc(-c3csc4ccccc34)cc12	48.1
Cc1ccc(/C=C/c2c(C(=O)/C=C/c3ccc(C(F)(F)F)cc3)c(C)nc3ccccc23)cc1	77.2
N#CC1=C(/N=C/c2ccccc2)Oc2c(ccc3ccccc23)C1c1ccccc1 (centres undefined)	21
O=C(NCCc1ccc(O)c(O)c1)C12CC3CC(CC(C3)C1)C2	105
Cc1cc(=O)[nH]c(N=Nc2c(O)[nH]c3ccccc23)n1	103
COc1ccc2oc3c(C)c4c(c(C)c3c2c1)C(=O)N(Cc1ccccc1)C4=O	83.9
COc1ccc2[nH]c(O)c(/C=c3/cc4c(c(-c5cc(OC)c(OC)c(OC)c5)n3)=Nc3ccccc3-4)c2c1	72.5
CC(=O)c1nc(Nc2ccc(C)cc2)sc1C	96.7
COc1ccc(N=C(c2ccccc2)C2C(=O)c3ccccc3C2=O)cc1	93.6
CCCCc1ccc(Nc2ccc(Nc3ccc(CCCC)cc3S(=O)(=O)O)c3c2C(=O)c2ccccc2C3=O)c(S(=O)(=O)O)c1	102
Cc1nn(-c2ccccc2)c2nc3c(c(-c4ccc(Cl)cc4)c12)CNC1(CCSCC1)N3	87
